KB-V1 cytotox: KB-V1 MDR subline cytotoxicity | KB-V1 MDR cells viability, CellTiter-Glo, 72 h | Potency, µM (top dose mostly 46.1 µM), actives largely listed as cytotoxic | 3.4% of 400,000 active | AID 1347076; also: potency is read from the fitted curve at half-maximal effect; % is scaled to controls: 0 for no effect and ±100 for the full control effect; nearly all actives have a fitted effect of over 60% in size
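Cells of the MDR subline KB-V1 are plated, dosed with compound at multiple concentrations, and incubated 72 h at 37 degrees C; CellTiter-Glo is then added and luminescence read after 10 min.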
SW480 rerep: inducers of DNA re-replication in SW480 colon cancer cells; SW480 DNA re-replication, Hoechst DNA content imaging, 48 h; Potency, µM (top dose mostly 46.1 µM), inactives show at the top dose re-replication activation, most hits filed as activators; 1.8% of 340,000 active; also: potency is read from the fitted curve at half-maximal effect; % of control where 0% means no effect; nearly all actives have a fitted effect of over 55% in size
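Hoechst fluorescence of nuclei (405 nm excitation, 500-530 nm emission) measured by plate-scanning imager after 48 hr compound exposure at 37 C; re-replication scored as increased number of nuclei with elevated intensity.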
KCNH2 3.1 inh: KCNH2 3.1 (human) potassium channel inhibition; U2OS KCNH2 3.1, thallium flux FluxOr; hits give low values; activity change, % (tested at about 1.8 µM); 0.95% of 340,000 active;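 active = maximum activity change below -70%; inconclusive = maximum activity change from -70% to -50%; inactive = maximum activity change above -50%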;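 also: thallium influx rate constant from kinetic fluorescence after stimulation buffer; % is scaled to controls: 0 for no effect and ±100 for the full control effect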
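Measured as rate of thallium-driven FluxOr signal in transduced U2OS cells carrying the 3.1 channel, read kinetically for 2 min upon stimulation; values are rate constants scaled to DMSO control wells.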
MCF10A rerep: inducers of DNA re-replication in MCF 10A breast cells; MCF 10A DNA re-replication, Hoechst nuclear intensity, 48 h; Potency, µM (doses to about 46.1 µM), for the others: top-dose activity, positive = re-replication, actives largely listed as activators; 2.9% of 350,000 active; also: potency is read from the fitted curve at half-maximal effect; % of control where 0% means no effect; nearly all actives have a fitted effect of over 50% in size
KCNH2 WT inh: KCNH2 (human, wildtype) channel inhibition; Q12809; U2OS, BacMam KCNH2, thallium flux FluxOr; hits give low values; activity change, % at 1.84 µM; 0.37% of 340,000 active;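 active = maximum activity change below -70%; inconclusive = maximum activity change between -70% and -50%; inactive = maximum activity change above -50%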; also: % is scaled to controls: 0 for no effect and ±100 for the full control effect
Target sequence (Q12809 whole entry, looked up): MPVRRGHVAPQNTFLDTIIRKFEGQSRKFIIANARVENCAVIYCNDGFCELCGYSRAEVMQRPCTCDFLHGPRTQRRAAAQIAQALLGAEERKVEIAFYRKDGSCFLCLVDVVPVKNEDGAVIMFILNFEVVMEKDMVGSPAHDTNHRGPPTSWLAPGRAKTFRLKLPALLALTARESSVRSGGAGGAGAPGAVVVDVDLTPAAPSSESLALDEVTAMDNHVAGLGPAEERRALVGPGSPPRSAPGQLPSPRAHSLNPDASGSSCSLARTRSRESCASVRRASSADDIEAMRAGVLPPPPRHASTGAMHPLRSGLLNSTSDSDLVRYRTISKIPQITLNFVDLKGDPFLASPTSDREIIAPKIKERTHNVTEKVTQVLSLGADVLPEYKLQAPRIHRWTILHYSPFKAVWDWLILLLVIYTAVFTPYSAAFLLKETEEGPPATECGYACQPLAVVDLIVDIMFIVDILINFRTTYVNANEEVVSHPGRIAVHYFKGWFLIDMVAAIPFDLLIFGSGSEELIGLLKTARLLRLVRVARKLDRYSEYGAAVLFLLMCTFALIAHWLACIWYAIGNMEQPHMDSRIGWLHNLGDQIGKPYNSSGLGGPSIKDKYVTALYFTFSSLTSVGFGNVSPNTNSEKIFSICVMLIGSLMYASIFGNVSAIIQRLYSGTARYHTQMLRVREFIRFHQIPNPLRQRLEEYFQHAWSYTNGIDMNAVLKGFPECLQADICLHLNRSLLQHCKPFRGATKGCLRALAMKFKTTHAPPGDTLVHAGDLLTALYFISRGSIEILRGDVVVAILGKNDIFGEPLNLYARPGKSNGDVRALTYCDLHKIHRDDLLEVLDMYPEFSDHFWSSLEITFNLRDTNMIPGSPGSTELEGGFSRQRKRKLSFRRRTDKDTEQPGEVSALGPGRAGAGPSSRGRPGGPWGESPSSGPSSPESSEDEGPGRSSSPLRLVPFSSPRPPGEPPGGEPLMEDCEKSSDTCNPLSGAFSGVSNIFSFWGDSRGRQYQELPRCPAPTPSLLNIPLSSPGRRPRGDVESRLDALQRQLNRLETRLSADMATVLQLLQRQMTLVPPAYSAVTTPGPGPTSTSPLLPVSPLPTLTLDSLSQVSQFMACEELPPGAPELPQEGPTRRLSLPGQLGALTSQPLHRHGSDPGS
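U2OS cells transduced with wild-type KCNH2 virus are loaded with FluxOr dye for 45 min, and thallium flux is measured in kinetic reads before and after stimulation buffer. Rate constants are normalized to DMSO controls.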
KB-3-1 cytotox: kills parental KB-3-1 adenocarcinoma cells. KB-3-1 viability, CellTiter-Glo ATP luminescence, 72 h. Potency, µM (doses to about 46.1 µM), actives largely listed as cytotoxic. 1.4% of 400,000 active; also: potency is read from the fitted curve at half-maximal effect; % is scaled to controls: 0 for no effect and ±100 for the full control effect; nearly all actives have a fitted effect of over 60% in size
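Viability of parental KB-3-1 cells, measured by CellTiter-Glo luminescence, followed a 72 h incubation at 37 °C with pinned compounds in phenol-red-free DMEM containing 10% FBS.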
* hit, by the source's call; i = inactive; ? = inconclusive; / = not tested or not shown; ! = repeats disagree. Only some compounds are listed: those with a hit (about 7.6% of all), similar ones and a draw of the others. Unless noted, calls follow the shape of the dose curve; as a rule, active = well fitted curve in the direction sought with a large enough effect; inconclusive = small, poorly fitted or top-dose-only effect, or another doubt; inactive = no such curve, though single readings can be large; an effect the other way counts as inactive or inconclusive.

SMILES	KB-V1 cytotox	SW480 rerep	KCNH2 3.1 inh	MCF10A rerep	KCNH2 WT inh	KB-3-1 cytotox
CC(=O)N1c2ccc(S(=O)(=O)NCC3CCC(C(=O)N4CCCC(C)C4)CC3)cc2CC1C (stereo not given)	i	-15.9%	5.1	11.3%	4.5	i
CSc1nccc(Nc2ccccc2)c1C#N	i	3.4%	9.1	-0.9%	-4.1	i
O=S(=O)(Cc1ccccc1)N1CCC(c2nc(-c3cccs3)no2)CC1	20.6µM*	-8.9%	8.3	2.1%	-7.1	i
COc1cc([N+](=O)[O-])cc(/C=N/NC(=O)c2cccnc2)c1O	i	?	-7.5	6.51µM*	1.7	?
CCOc1ccc(NC(=O)C2CC(=O)N(c3ccc(C(C)C)cc3)C2)cc1 (stereo not given)	?	/	/	/	/	i
O=[N+]([O-])c1ccc(Nc2nc(NCCN3CCOCC3)nc(Nc3ccc(I)cc3)n2)cc1	i	/	/	/	/	?
CCCCc1ccc(NC(=O)N2CCN(c3cc(C)nc4ccccc34)CC2)c(C)c1	?	20.6µM*	-93.9*	17.2%	-44.3	?
CC(NC(=O)c1ccccc1NC(=O)c1nsc2ccccc12)c1ccccc1 (stereo not given)	i	/	/	/	/	i
CCN1CCCC1CNCC(O)COc1ccc(C(C)(C)C)cc1C (stereo not given)	i	?	-16.0	9.2µM*	8.5	i
CCOC(=O)c1[nH]c2ccc(OC)cc2c1NC(=S)N1CCN(c2cccc(C)c2C)CC1	i	?	4.0	14.6µM*	-0.9	i
Cc1ccc(S(=O)(=O)Nc2ccc3c(c2)nc2n3CCN(Cc3ccccc3)C2)cc1	16.4µM*	1.0%	-25.1	-0.9%	0.4	i
O=C(c1cccc(N2C(=O)C3C4C=CC(C4)C3C2=O)c1)N1CCN(c2ccccc2)CC1 (stereo not given)	?	-0.5%	21.4	-2.1%	1.4	i
CCCc1cc(CNC(=O)C2CCC(=O)N(Cc3ccccc3F)C2)on1 (stereo not given)	i	-4.8%	20.7	0.1%	-6.1	i
C(COC1CC2CC1C1C2CC2OC21)OC1CC2CC1C1C2CC2OC21 (stereo not given)	20.6µM*	-4.8%	-4.7	?	-7.4	i
Cc1[nH]nc(C(F)(F)F)c1N=NN1CCOCC1	?	?	-4.1	3.66µM*	7.2	?
Cc1ccc(C(C(=O)NCc2ccco2)N(C(=O)CNC(=O)c2cccs2)c2c(C)cc(C)cc2C)cc1 (stereo not given)	?	1.5%	-3.3	4.5%	0.8	i
COc1ccc2oc3cc(C)[n+]([O-])c(-c4ccc(Br)cc4)c3c2c1	2.91µM*	-5.8%	-5.8	?	21.9	?
Cn1nc(C(=O)Nc2cccc(C(F)(F)F)c2)c2ccccc2c1=O	8.2µM*	-3.0%	-1.5	1.2%	1.5	i
Cc1ccccc1C(=O)N1CCN(c2ccc(NC(=O)c3ccc4c(c3)OCCO4)cc2)CC1	8.2µM*	-8.1%	/	16.4µM*	-5.5	?
CCOCCCNC(=O)C(c1ccc(OC)cc1)N(Cc1cccs1)C(=O)c1ccccn1 (stereo not given)	?	-3.8%	13.7	3.6%	8.9	i
CCOc1ccc(NC(=S)N(CCOC)C(C)c2cccnc2)cc1 (stereo not given)	i	-3.1%	-0.3	-5.1%	5.7	i
COc1cccc(/C=N/NC(=O)N/N=C/c2cccc(OC)c2O)c1O	i	?	-19.6	14.5%	14.6	i
O=C(CSc1nc2c(c(=O)[nH]1)CCC2)Nc1cccc(F)c1	i	-19.4%	-15.8	10.7%	9.7	i
Cc1nc(Nc2ccncc2)c2oc3ccccc3c2n1	i	?	13.0	?	-15.6	?
COC(=O)c1c(NC(=O)C(Cl)Cl)sc2c1C(C(=O)OC)CC2 (stereo not given)	i	?	11.5	8.2µM*	1.9	i
CCC(C)Sc1ccc(-c2nc3ccc(C)cn3c2NCc2ccccc2)cc1 (stereo not given)	?	22.8%	-43.0	?	-9.5	?
CC(C)c1nn2c(=O)cc(COc3cccc(NC(=O)c4ccco4)c3)nc2s1	i	2.4%	4.6	0.4%	4.6	i
